PglD inh = PglD (C. jejuni) enzyme inhibition. purified PglD enzyme, DTNB colorimetric CoA detection. inhibition, % at 12.5 µM. 0.098% of 360,000 active; in the data active = inhibition above about 16%, passing the limit was not always enough; inconclusive = no clear call, values can overlap the other calls
Env fusion inh = HIV envelope-mediated fusion inhibition | 1.1% of 360,000 active | HeLa-JRFL Env/CEM21 cell fusion, luciferase | inhibition, % at 12.3 µM | AID 651610;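 active = mean replicate inhibition score of at least 50 and every replicate individually at or above 50; inconclusive = only one of the two criteria met; inactive = mean below 50 and not all replicates reaching 50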;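 also: 0% = plate neutral controls and 100% = maraviroc near 300 nM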
CASP6 VEID inh = caspase-6 (human) enzyme inhibition; P55212; purified caspase-6, Z-VEID-R110 cleavage fluorescence; inhibition, % at 12.5 µM; 0.53% of 350,000 active; AID 686996;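 active = mean inhibition across replicates at least about 35%, with every replicate also reaching that limit, limit read from the data; inconclusive = only one of the two criteria met; inactive = neither criterion met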;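 also: 0% = median of neutral control wells and 100% = no fluorescence left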
Target sequence (P55212 24-179 limits assumed): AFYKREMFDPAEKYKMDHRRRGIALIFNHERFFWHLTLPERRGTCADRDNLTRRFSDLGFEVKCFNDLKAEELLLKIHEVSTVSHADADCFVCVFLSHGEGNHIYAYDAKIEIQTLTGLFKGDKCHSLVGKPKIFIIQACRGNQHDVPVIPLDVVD
Target sequence (P55212 194-293 limits assumed): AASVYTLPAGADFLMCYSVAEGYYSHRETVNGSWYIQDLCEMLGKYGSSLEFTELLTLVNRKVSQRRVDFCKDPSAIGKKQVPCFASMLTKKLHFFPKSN
F508del corr = CFTR F508del correction in bronchial cells; CFBE cells, YFP halide quenching; stimulated with forskolin plus potentiator P3; % fluorescence drop versus neutral controls; 0.36% of 350,000 active; activity (quench increase), % at 7.58 µM;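 active = mean added fluorescence quench of at least 8% versus neutral control, with both replicates also reaching 8%; inconclusive = only one of the mean or replicate conditions met; inactive = mean below 8% and not both replicates reaching 8%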;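 also: cells transiently co-express mutant CFTR-F508del with the halide-sensitive YFP; corrector assay measuring rescue of mutant channel to the surface after 24 h compound exposure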
NSD2 HMT inh = NSD2 (human) methyltransferase inhibition | NSD2 peptide methylation, AlphaScreen, 120 min | inhibition, % at 12.5 µM | 0.54% of 310,000 active; in the data active = inhibition above about 50%
ALR H2O2 inh = inhibitors of human sulfhydryl oxidase ALR | P55789 | 3.8% of 290,000 active | AID 485317 | inhibition, % (concentration not given with the values) | purified ALR, DTT oxidation, H2O2 HRP-luminol luminescence;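 active = mean replicate inhibition above about 79%, with every replicate also reaching it, limit read from the data; inconclusive = only one of the two criteria met; inactive = mean below limit and not every replicate reaching it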
Target sequence (P55789 whole entry, looked up): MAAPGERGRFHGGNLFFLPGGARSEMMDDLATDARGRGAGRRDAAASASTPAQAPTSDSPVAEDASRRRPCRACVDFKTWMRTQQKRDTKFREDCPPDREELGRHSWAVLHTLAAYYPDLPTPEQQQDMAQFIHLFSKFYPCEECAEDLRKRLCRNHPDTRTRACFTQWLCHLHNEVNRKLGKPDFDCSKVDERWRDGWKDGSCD
* hit, by the source's call; ? = inconclusive; / = no result given; [ ] = another dose, or the depositor's remark. Most compounds without a hit are left out; they make up all but 4.1% or so of the library.

SMILES	PglD inh	Env fusion inh	CASP6 VEID inh	F508del corr	NSD2 HMT inh	ALR H2O2 inh
COc1ccc(S(=O)(=O)NNC(=O)Cc2csc(C)n2)cc1[N+](=O)[O-]	-1	2	56*	-1	2	5
CO[C@@H]1CN(C)C(=O)c2cc(NS(C)(=O)=O)ccc2OC[C@@H](C)N(Cc2ccccn2)C[C@@H]1C	/	/	/	-2	/	/
COc1ccc(C(=O)NCC(c2cccnc2)N2CCN(c3ccc(F)cc3)CC2)cc1OC (stereo not given)	4	-8	-1	-1	/	86*
COc1cc(C2Nn3c(nnc3-c3ccccc3OC)S2)ccc1O (stereo not given)	5	/	/	/	2	99*
CCOc1cc(/C=N/NC(=O)c2ccc(=O)n(C)c2)ccc1O	/	-2	-1	0	2	99*
C=CCNC(=S)N1CCC(C(=O)c2ccc(Cl)cc2)CC1	7	-5	64*	/	1	-7
COC(=O)/C(N=Nc1c(C)n(C)n(-c2ccccc2)c1=O)=C(\C)O	/	-65	/	/	-2	72
O=C(C[C@@H]1C=C[C@@H](NC(=O)c2ccncc2)[C@@H](CO)O1)NCc1ccncn1	/	/	3	0	/	/
CN1CCN(C(=O)C[C@@H]2CC[C@@H]3[C@H](COc4ccc(NC(=O)C5CCCCC5)cc4C(=O)N3C)O2)CC1	5	1[16.7 µM]	-1	2	/	/
CN(C)c1ccc(/C=C/C(=O)c2ccc(O)cc2)cc1	/	-292	-2	1	/	/
CN(Cc1cccs1)C(=O)c1cccc(S(=O)(=O)N2CCCCCC2)c1	1	10	3	31*	-1	-3
COc1ccc2[nH]c(=O)c(CN(Cc3nnnn3Cc3ccccc3)CC3CCCO3)cc2c1 (stereo not given)	0	112*	/	/	0	-8
Cc1cccc(Cc2c(C)nc3nc(SCC(=O)NCc4ccco4)nn3c2C)c1	4	8	/	/	4	77*
O=C1NN=C2CCCCCCCCCCC12 (stereo not given)	/	58*	-2	-4	1	/
COc1ccc(S(=O)(=O)Nc2ccc3c(c2)C(=O)N([C@H](C)CO)C[C@H](C)[C@H](CN(C)C(=O)c2ccccc2)OCCCC[C@H](C)O3)cc1	1	-145[16.7 µM]	-4	-1	/	/
CN/N=C/c1ccc(C#N)cc1	/	-9	-1	-4	3	99*
O=C(Nc1ccccc1)N1C[C@H]2[C@@H](c3ccccc31)[C@H](CO)N2Cc1ccccc1Cl	2	/	1	-1	/	/
COc1ccc(C(=O)N2CCCC(Nc3ccc(C)c(C)c3)C2)cc1F (stereo not given)	3	28	0	2	8	95*
COC(=O)CSc1nc(N2CCOCC2)c2c(c1C#N)CC(C)(C)N(C)C2	/	/	/	/	3	95*
NC(Cc1ccc(Cl)cc1)c1csc(Nc2ccc(C(=O)c3ccccc3)cc2)n1 (stereo not given)	-4	-4	1	1	-1	/
Cc1[nH]c2ccccc2c1N=Nc1cccc(C(=O)O)c1	/	-38	1	/	2	98*
COc1ccc(N/N=C(/C#N)S(=O)(=O)C(C)(C)C)cc1	/	1	-2	1	-8	98*
CO[C@H]1CN(C)C(=O)c2cc(NC(=O)Nc3ccccc3)ccc2OC[C@H](C)N(C(=O)CC2CC2)C[C@H]1C	-1	-10[16.7 µM]	/	1	/	/
CC1CC2=C(C(=O)O1)C(c1ccccc1)Nc1ccccc1N2 (stereo not given)	/	/	0	-2	-5	98*
COc1cc(/C=C/C2=NNC(=O)CC2)cc(OC)c1OC	6	73*	3	1	/	/
SMILES	PglD inh	Env fusion inh	CASP6 VEID inh	F508del corr	NSD2 HMT inh	ALR H2O2 inh
C[C@H]1CN([C@@H](C)CO)S(=O)(=O)c2ccc(/C=C/c3ccccc3)cc2O[C@H]1CN(C)C(=O)C1CC1	0	15[16.7 µM]	0	2	/	/
CCOc1cc(/C=N/NC(=O)c2c(-c3ccccc3)noc2C)ccc1O	1	0	-2	2	0	96*
COc1ccc(NC(NC(=O)c2cccnc2)C(Cl)(Cl)Cl)cc1 (stereo not given)	/	10	8	2	4	99*
COCC(=O)N1C[C@H]2[C@@H](c3ccccc31)[C@H](CO)N2C(=O)C1CCCC1	3	/	-1	-1	/	/
CC(=O)N/C(=C\c1ccccc1)C(=O)OCC(=O)NC(=O)c1ccccc1	/	-8	0	-2	-4	16
CN(C)CC(=O)N[C@H]1C=C[C@@H](CC(=O)O)O[C@@H]1CO	/	/	0	3	/	/
CC(=O)NNC(=O)c1cc2c3ccccc3n(C)c2s1	/	-6	-1	-1	0	20
O=C1[C@H](Cc2ccccc2)NCCCC[C@@H](c2ccc(Cl)cc2)N1Cc1ccc(Cl)cc1	-5	-19	-4	-1	/	/
Cc1ccc2oc(C(=O)N3CCCCCC3)c(C)c2c1	-6	/	1	0	1	-3
Cc1noc2c1C(c1ccc(N(C)C)cc1)C1=C(CC(C)(C)CC1=O)N2 (stereo not given)	-4	/	/	/	4	98*
Cc1ccc(S(=O)(=O)NC(=O)Nc2ccc(N(C)C)cc2)cc1	-1	-111	27	-3	17	86*
CC1=Nc2ccccc2N=C(NC(=O)c2ccccc2)C1c1ccc(Cl)cc1 (stereo not given)	10	69*	-1	1	-1	0
Cc1ccc(S(=O)(=O)N(C)C[C@H]2Oc3ccc(NS(=O)(=O)c4ccc(F)cc4)cc3CC(=O)N([C@H](C)CO)C[C@@H]2C)cc1	2	15[16.7 µM]	1	-1	/	/
COC(=O)c1ccc(CSc2ncnc3c2sc2nc(N4CCOCC4)c4c(c23)CCCC4)o1	1	-8	/	/	0	/
CCN(C(=O)COC(=O)c1cccc2ccccc12)c1c(N)n(Cc2ccccc2)c(=O)[nH]c1=O	2	/	7	18*	0	/
CCCNC(=O)N1CCC2(CC1)CN(C(=O)c1cccnc1)[C@H](CO)c1[nH]c3cc(OC)ccc3c12	/	/	/	-1	/	/
CO[C@@H]1CN(C)C(=O)c2cc(NC(C)=O)ccc2OC[C@@H](C)N(Cc2cccc(F)c2)C[C@@H]1C	/	2[16.7 µM]	/	-1	/	/
COc1cc(O)c2c(c1)oc(=O)c1c3cc(O)c(O)cc3oc21	/	-12[16.7 µM]	77*	3	/	/
COc1cccc(C(=O)Nc2ccc3c(c2)C(=O)N(C)C[C@@H](OC)[C@H](C)CN[C@@H](C)CO3)c1	1	-7[16.7 µM]	-1	0	/	/
Cc1cc2n(n1)C(c1ccccc1Cl)Nc1ccccc1-2 (stereo not given)	2	?	3	/	-2	98*
Cc1cc(N2CCCC2=O)cc(C)c1S(=O)(=O)NCCOc1ccc(C(C)(C)C)cc1	-5	85*	0	/	0	-6
CC(C)C#Cc1cnc2c(c1)C(=O)N([C@H](C)CO)C[C@H](C)[C@@H](CN(C)C(=O)Nc1cccc(F)c1)O2	9	17[16.7 µM]	2	/	/	/
CCn1c(=O)c(=O)[nH]c2cc(C(=O)Nc3ccc(S(=O)(=O)N4CCCC4)cc3)ccc21	-2	-46	1	/	-2	-14
Cc1ccc(NC(=O)CNc2ccc(Cl)c(Cl)c2)cc1S(=O)(=O)N(C)C	3	20	2	/	-2	-2
COCC(=O)Nc1ccc2c(c1)OC[C@@H](C)N(C(=O)c1ccncc1)C[C@@H](C)[C@H](OC)CN(C)C2=O	-2	-6[16.7 µM]	2	-1	/	/
COc1ccc(S(=O)(=O)NNC(=O)C23CC4CC(CC(C4)C2)C3)cc1[N+](=O)[O-]	/	76*	1	0	1	10
C[C@H]1CN([C@@H](C)CO)C(=O)c2cc(-c3ccccc3F)cnc2O[C@H]1CN(C)C(=O)c1cnccn1	-2	/	3	-6	/	/
CCN(CC)CCNS(=O)(=O)c1ccc(C(=O)NN)cc1	/	-14	/	1	4	98*
CC1=C(c2ccccc2)[N+](=O)C2(CCCC2)N1[O-]	-2	-6	/	/	-4	-1
